Compound activity deposited in PubChem by National Center for Advancing Translational Sciences (NCATS).
AmpC no deterg: qHTS Inhibitors of AmpC Beta-Lactamase (assay without detergent) | AmpC nitrocefin hydrolysis, absorbance 480 nm, 0.0001% Triton | Potency, µM (titrated, usually from 57.1 µM), most hits filed as inhibitors | 330,000 tested, 0.52% active | AID 485341, 2010; note: nearly all actives have a fitted effect of over 20% in size
Target sequence (P00811 whole entry, looked up): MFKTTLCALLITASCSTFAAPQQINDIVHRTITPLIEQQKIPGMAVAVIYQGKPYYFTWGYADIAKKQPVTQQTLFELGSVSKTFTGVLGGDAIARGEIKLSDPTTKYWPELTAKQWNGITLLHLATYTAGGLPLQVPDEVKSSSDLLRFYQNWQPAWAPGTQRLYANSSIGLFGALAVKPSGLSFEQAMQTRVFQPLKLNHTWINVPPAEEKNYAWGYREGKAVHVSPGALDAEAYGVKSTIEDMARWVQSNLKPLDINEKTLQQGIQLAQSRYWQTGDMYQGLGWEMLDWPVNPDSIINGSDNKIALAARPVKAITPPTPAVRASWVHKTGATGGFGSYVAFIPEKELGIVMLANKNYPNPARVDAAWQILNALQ
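20 mM phosphate pH 7.0 + 0.01% (detergent screen) or 0.0001% Triton X-100; 5.3 nM AmpC reagent; cpd preinc 15 min RT; nitrocefin (800 uM stock) to start; A480 q20 s × 4 min; Activity was normalised to no-enzyme and no-compound control wells.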
NS1 inh: qHTS Assay for Inhibitors of Influenza NS1 Protein Function; Potency, µM (top dose mostly 46.1 µM); 270,000 tested, 0.4% active; calls by dose curve; note: actives are rising curves; nearly all actives have a fitted effect of over 50% in size
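Compounds were scored for reversing the slow growth caused by influenza A NS1 in S. cerevisiae, measured by optical density at 600 nm. Assay medium contained 2% galactose at pH 6.0; NS1-free yeast of the same strain were the positive control.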
AmpC detergent: qHTS Inhibitors of AmpC Beta-Lactamase (assay with detergent); Potency, µM (highest dose often 114 µM), hits mostly inhibitors; 370,000 tested, 0.041% active; AmpC hydrolysis of nitrocefin, absorbance 480 nm, 0.01% Triton; P00811; note: nearly all actives have a fitted effect of over 25% in size
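AmpC (5.3 nM in the dispensed reagent) in 20 mM phosphate pH 7.0 with 0.01% (detergent screen) or 0.0001% Triton X-100 was preincubated with compounds for 15 min at room temperature. Nitrocefin was then added from an 800 uM solution, and hydrolysis was followed at 480 nm.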
AMA1-RON2 inh: qHTS for Inhibitors of AMA1-RON; Towards Development of Antimalarial Drug Lead: Primary Screen. AID 720542, 2013. 360,000 tested, 0.2% active. AlphaScreen AMA1-biotinylated RON2 peptide binding. Potency, µM (top dose mostly 58.2 µM), most hits filed as inhibitors; note: nearly all actives have a fitted effect of over 45% in size
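AMA1 (3D7) with his tag at 25 nM final met compounds first, then biotinylated RON2 peptide at 25 nM; detection used donor plus acceptor beads, 10 µg/mL apiece, read by AlphaScreen after 30 min at room temperature.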
Flu NS1 inh: Assay for Inhibitors of Influenza NS1 Protein Function: Hit Validation; activity change, negative = inhibition, % at 32.9 µM; 1,400 tested, under 10 active; influenza NS1 function cell assay, 15-point titration; shares compounds with NS1 inh; calls by dose curve
PR8 titer: Assay for Inhibitors of Influenza NS1 Protein Function: Influenza virus replication assay in MDCK cells infected with virus A/PR/8/34; shares compounds with NS1 inh; MDCK infected influenza A/PR/8/34, virus titer TCID50; stronger effect = lower value; virus titer (log TCID50), log10 TCID50 at 5 µM; 95 tested, 30% active; call rule not given here
Large screens that a line does not name were inactive (follow-up assays come after a bar, where shown). Shown are actives, neighbours in structure and some others; about 0.86% of the full set was active somewhere. Unless noted, calls come from the whole dose curve; as a rule, active = well fitted curve in the direction sought with a large enough effect; inconclusive = small, poorly fitted or top-dose-only effect, or another doubt; inactive = no such curve, though single readings can be large; an effect the other way counts as inactive or inconclusive.

O=C(NC1CCCc2ccccc21)c1cccc(S(=O)(=O)N2CCN(c3ccccc3)CC2)c1 (stereo not given)	NS1 inh 11.2µM | Flu NS1 inh inactive
COc1ccc(CNC(=O)C2CCN(S(=O)(=O)c3ccc4c(c3)CC(C)N4C(=O)C3CC3)CC2)cc1 (stereo not given)	none
O=C(Nc1ccc(O)cc1)C1CC=CCC1 (stereo not given)	NS1 inh 13µM | Flu NS1 inh inactive
C/C(=N\Nc1ccccc1)c1c(O)n(Cc2ccccc2)c(=O)[nH]c1=O	NS1 inh 10µM | Flu NS1 inh inactive
Cc1ccccc1CNC(=O)c1ccc2c(c1)c(C)c(C)n2C	none (no result: AmpC no deterg, NS1 inh, AMA1-RON2 inh)
C1=C(CCNC2=NCCCCC2)CCCC1	NS1 inh 20µM | Flu NS1 inh inactive
Cc1ccc(S(=O)(=O)Nc2ccc3nc(-c4cccn4C)[nH]c3c2)cc1	NS1 inh 1.6µM | Flu NS1 inh inactive | PR8 titer inactive
COC(=O)C(NC(=O)c1ccccc1C)(Nc1ncc(S(=O)(=O)c2ccc([N+](=O)[O-])cc2)s1)C(F)(F)F (stereo not given)	AmpC detergent inconclusive
CCC(C)NC(=O)c1c(N)n(/N=C/c2cccnc2)c2nc3ccccc3nc12 (stereo not given)	AmpC detergent inconclusive
COc1ccccc1-n1c(SCC(=O)Nc2cccc(C(=O)O)c2)nnc1-c1ccccc1C	NS1 inh 12.6µM, AmpC detergent inconclusive | Flu NS1 inh inactive
COc1ccccc1/C=C1\CCCC2=C1Nc1nnnn1C2c1ccccc1OC (stereo not given)	NS1 inh inconclusive | Flu NS1 inh inconclusive | PR8 titer inactive
COc1ccc(CNCc2ccncc2)c(OC)c1	none
COc1cccc(NC(=O)Cc2nnc(SCC(=O)c3ccccc3)n2C)c1	NS1 inh 7.94µM | Flu NS1 inh inactive
CC1=Nc2nc(N3CCCCC3)c(C#N)c3c4c(nc(c23)N1)N(c1ccc(C(C)C)cc1)C(=O)C4	NS1 inh 11µM | Flu NS1 inh inactive
CC(C)c1nc2n[nH]c(N)c2c2c1CSC(C)(C)C2	NS1 inh 5.6µM | Flu NS1 inh inactive
Cc1ccc(-c2ccc(CCC(=O)O)n2CC(=O)O)cc1	NS1 inh 11µM | Flu NS1 inh inactive
Cc1ccc(Cn2nnc3c(=O)[nH]c(C4CCN(S(=O)(=O)c5ccc(F)cc5)CC4)nc32)cc1	NS1 inh 12.6µM, AmpC detergent inconclusive | Flu NS1 inh inactive
CC(=O)NS(=O)(=O)c1ccc(NC(=O)c2cc(-c3ccc(C)cc3)nc3ccccc23)cc1	NS1 inh 8.9µM | Flu NS1 inh inactive
COC(=O)c1[nH]c2ccc(F)cc2c1NS(=O)(=O)c1ccc(F)c(C)c1	none
COc1ccccc1CNC(=O)COC(=O)Cn1cnc2c1c(=O)n(C)c(=O)n2C	none (no result: AmpC no deterg, NS1 inh, AmpC detergent)
CC(C)(C)NC(=O)C(c1cc2ccccc2o1)n1c(-c2ccc(-c3ccccc3)cc2)nc2ccccc21 (stereo not given)	none (no result: AmpC no deterg, NS1 inh, AmpC detergent)
Cn1c2c(c(=O)n(C)c1=O)C1(C(=O)Nc3ccccc31)C(C#N)=C(N)O2 (stereo not given)	none
O=C(Nc1ccc(Br)cc1F)c1cccnc1	none
COC(=O)Cc1cc(=O)n(-c2ccccc2)[nH]1	NS1 inh 8.9µM, AmpC detergent inconclusive | Flu NS1 inh inactive
COCC(C)n1c(COc2ccccc2F)nnc1SCC(=O)c1c(N)n(C)c(=O)n(C)c1=O (stereo not given)	none
COC(=O)c1ccccc1NC(=O)C1CCCCC1C(=O)O (stereo not given)	NS1 inh 5.01µM, AmpC detergent inconclusive | Flu NS1 inh inactive
O=c1[nH]c(C2CCCN(S(=O)(=O)c3ccccc3)C2)nc2c1nnn2Cc1ccccc1Br (stereo not given)	NS1 inh 7.08µM, AmpC detergent inconclusive | Flu NS1 inh inconclusive
O=C1N=C(N2CCCC2)S/C1=C\C=C\c1ccccc1	none
COc1cc(C(=O)NC2CC2)cc(OC)c1OC	none (no result: AmpC no deterg, NS1 inh, AmpC detergent)
CCCOc1ccc(N2C(=O)CC(SCC(N)C(=O)OCC)C2=O)cc1 (stereo not given)	none
O=C1c2ccccc2C(=O)c2c(O)c(O)cc(O)c21	none (no result: NS1 inh, AmpC detergent)
CC(C)(C)OC(=O)N1CCC(CC2CC(c3cccc(Br)c3)=NO2)(C(=O)NCC2CCCCC2)CC1 (stereo not given)	NS1 inh inconclusive | Flu NS1 inh inactive
N#CCSCC(=O)Nc1ccc(F)cc1	NS1 inh 14.1µM, AmpC detergent inconclusive | Flu NS1 inh inactive
CCCCOc1ccccc1C(=O)N(Cc1sccc1C)C1CCS(=O)(=O)C1 (stereo not given)	none (no result: AmpC no deterg, NS1 inh, AMA1-RON2 inh)
Cc1ccc(S(=O)(=O)N(C)C)cc1-n1c(SCC(=O)Nc2ccc(F)cc2)nc2ccccc2c1=O	NS1 inh 13µM | Flu NS1 inh inactive
C=CCN1C(=O)NC(=O)/C(=C/C=C/c2ccccc2)C1=O	none (no result: NS1 inh)
O=C(/C=N/O)NCCCN1CCOCC1	NS1 inh inconclusive | Flu NS1 inh inactive
O=C(Nc1ccccc1)c1cccc(S(=O)(=O)N2CCCCC2)c1	none
COCCn1c(SCC(=O)Nc2ccc3c(c2)OCCO3)nc2c(c1=O)SC(C)C2 (stereo not given)	none
Cc1ccc(C(=O)CSc2nc(O)cc(=O)[nH]2)cc1C	NS1 inh 7.9µM, AmpC detergent inconclusive | Flu NS1 inh inconclusive
CC1Cc2nc(SCC(=O)Nc3ccc4c(c3)OCO4)n(Cc3ccccc3)c(=O)c2S1 (stereo not given)	NS1 inh 11µM | Flu NS1 inh inactive
Cc1c(Cl)cccc1NC(=O)CSc1nncn1-c1ccccn1	NS1 inh inconclusive | Flu NS1 inh inactive | PR8 titer inactive
CCS(=O)(=O)c1nnnn1-c1ccccc1S(C)(=O)=O	NS1 inh 14µM | Flu NS1 inh inactive
C/C(=N\NC(=O)c1[nH]c2c([N+](=O)[O-])cc(C)cc2c1-c1ccccc1)c1cccnc1	NS1 inh 8.91µM | Flu NS1 inh inactive
O=C(NCc1ccc(F)cc1)c1ccc(S(=O)(=O)N2CCCCC2)cc1	none (no result: NS1 inh)
O=S(=O)(NCc1cn2ccsc2n1)c1cccs1	none
